Nrf2 inh – inhibitors of Nrf2 signaling; A549 ARE-Fluc reporter, luciferase luminescence, 18-24 h; Potency, µM (titrated, usually from 46 µM), inactives show top-dose activity change, negative = inhibition, usual class: inhibitors; actives 2.1% (n = 360,000); AID 504444; further: potency means the concentration at half of the fitted maximal effect; nearly all actives have a fitted effect of over 60% in size
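A549 ARE_Fluc cells (5000/well, 5% FBS OPTI-MEM) pre-incubated 2 h, then treated with compounds 18-24 h at 37C/5% CO2 in concentration-response. CellTiter-Fluor viability read first; BugLite luciferase luminescence after 15 min at room temperature gives Nrf2 activity.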
Giardia killer – Giardia lamblia killing; actives 0.15% (n = 340,000); activity change, % at 7.66 µM, hits read low; AID 540267; Giardia lamblia trophozoite viability; in the data active means activity change below about -80%; inconclusive means between about -30% and that limit;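 further: parasites exposed to compound for two days anaerobically before the ATP read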
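ATP-content bioluminescence gauges trophozoite survival. Cells (100/well) receive compound and incubate anaerobically for 48 hrs at 37 deg C; detection reagent follows for 15-30 min at room temperature.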
KB-V1 cytotox – KB-V1 MDR subline cytotoxicity; Potency, µM (top dose mostly 46.1 µM), hits mostly cytotoxic; actives 3.4% (n = 400,000); KB-V1 MDR cells viability, CellTiter-Glo, 72 h; further: potency means the concentration at half of the fitted maximal effect; nearly all actives have a fitted effect of over 60% in size
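Compound-treated KB-V1 multidrug-resistant cells, 72 h, 37 degrees C; viability by CellTiter-Glo. Fitted qHTS curves give the values.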
A549 viability – counter-screen for Nrf2 inhibitors: cytotoxicity in A549 cells. A549 ARE-Fluc cells, CellTiter-Fluor viability, 18-24 h. Potency, µM (top dose mostly 46 µM), without a hit: top-dose activity change, negative = cytotoxicity, actives largely listed as inhibitors. actives 0.16% (n = 390,000). AID 504648; further: potency means the concentration at half of the fitted maximal effect
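A549 ARE_Fluc cells in 5% FBS OPTI-MEM were exposed to compounds in concentration-response for 18-24 h at 37 deg C. Viability was read by CellTiter-Fluor fluorescence (Ex 405/Em 525) after 30 min, before the luciferase read.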
PI4K2A block – PI4K2A (human) kinase inhibition | Q9BTU6 | purified PI4K2A, ADP-Glo luminescence, 1 h; active compounds read low | activity change, negative = inhibition, % at 76.9 µM | actives 0.13% (n = 420,000) | AID 1346378; in the data active means activity change below about -50%; inconclusive means mostly about -30% to -49%;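 further: -100% = wells without enzyme as full effect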
Target sequence (Q9BTU6 whole entry, looked up): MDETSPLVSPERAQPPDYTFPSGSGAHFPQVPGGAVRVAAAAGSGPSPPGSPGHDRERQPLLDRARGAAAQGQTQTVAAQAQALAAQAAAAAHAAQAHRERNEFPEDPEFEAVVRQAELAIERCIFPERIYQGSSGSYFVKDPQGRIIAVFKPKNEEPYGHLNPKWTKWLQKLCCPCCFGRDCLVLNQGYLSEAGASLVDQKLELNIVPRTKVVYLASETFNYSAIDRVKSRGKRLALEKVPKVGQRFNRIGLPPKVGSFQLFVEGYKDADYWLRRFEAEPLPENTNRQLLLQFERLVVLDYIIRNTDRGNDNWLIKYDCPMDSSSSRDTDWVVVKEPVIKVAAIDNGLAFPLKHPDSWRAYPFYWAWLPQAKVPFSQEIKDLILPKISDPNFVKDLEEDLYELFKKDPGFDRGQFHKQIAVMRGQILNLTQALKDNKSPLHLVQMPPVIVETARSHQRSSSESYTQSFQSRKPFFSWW
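In this quantitative HTS, ADP production by PI4K2A was quantified luminescently after 1 h at ambient temperature; 100 microM adenosine served as plate-quality control.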
KB-3-1 cytotox – kills parental KB-3-1 adenocarcinoma cells | AID 1347075 | KB-3-1 viability, CellTiter-Glo ATP luminescence, 72 h | actives 1.4% (n = 400,000) | Potency, µM (series often up to 46.1 µM), most hits filed as cytotoxic; further: potency means the concentration at half of the fitted maximal effect; nearly all actives have a fitted effect of over 60% in size
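KB-3-1 parental drug-naive adenocarcinoma cells in DMEM/10% FBS, incubated 72 h at 37 C with pin-transferred compounds across a concentration series. Viability by CellTiter-Glo luminescence; concentration-response curves fitted after normalization.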
Numbers without * were called inactive; i = inactive; ? = inconclusive; . = not tested or not shown; ! = repeats disagree; [ ] = dose if it differs, or a comment. An excerpt weighted towards active compounds, which were near 5.7% of everything screened. Unless noted, the call rests on the fitted dose curve; in most records, active means well fitted curve in the direction sought with a large enough effect; inconclusive means small, poorly fitted or top-dose-only effect, or another doubt; inactive means no such curve, though single readings can be large; an effect the other way counts as inactive or inconclusive. Unless noted, on the % scale 0 is the no-effect control and ±100 the full control effect.

SMILES	Nrf2 inh	Giardia killer	KB-V1 cytotox	A549 viability	PI4K2A block	KB-3-1 cytotox
COc1ccc(C2Nc3ccc(NC(C)=O)cc3C(=O)N2Cc2cccc(Cl)c2)cc1COc1ccc(NC(C)=O)cc1 (configuration not stated)	?	6.1	.	-5.7%	.	.
Cn1c(SCc2ccc(Cl)cc2)nc(C(F)(F)F)cc1=O	.	-2.3	16.4µM*	-4.8%	0.0	?
Cc1[nH]n(-c2ccccc2)c(=O)c1C=Nc1cccc2cccnc12	?	-9.2	18.4µM*	-5.6%	4.0	?
CC(C)C(=O)NC(c1ccco1)c1ccc2cccnc2c1O (configuration not stated)	?	6.2	4.61µM*	-28.2%	-7.9	4.11µM*
CN(C)c1ccc(CN(Cc2ccco2)C(=O)COc2ccc(F)cc2)cc1	?	.	.	0.7%	1.7	.
O=C(Nc1ccc(C(=O)N2CCCC2)cc1)c1ccccc1Br	12.7%	7.6	.	-2.5%	-2.1	.
COc1ccc(Cn2c(=O)c3[nH]cnc3n(-c3ccccc3C)c2=O)cc1	-14.8%	1.0	?	?	-7.4	16.4µM*
COc1cc2c(NC3CCN(C)CC3)nc(N3CCCN(C)CC3)nc2cc1OCCCN1CCCCC1	.	.	i	.	.	?
COc1cc(/C=C(/C#N)c2nc3ccccc3[nH]2)ccc1OCC(=O)Nc1ccccc1C	2.2%	31.5	1.84µM*	?	1.8	?
CC(COc1ccccc1)NN (configuration not stated)	.	.	.	.	-12.0	.
CC(=O)c1cccc(-c2ccnc3c2CC(C(=O)NCCC(F)(F)F)O3)c1 (configuration not stated)	.	.	?	.	-0.2	7.31µM*
O=C(Nc1ccc(-c2nc3ccccc3[nH]2)cc1)c1ccco1	?	-10.9	i	-15.9%	-6.5	i
CC(C)=CCC/C(C)=C/CC/C(C)=C/C(=O)OCC(=O)[C@@]1(O)CC[C@H]2[C@@H]3CCC4=CC(=O)C=C[C@]4(C)[C@H]3[C@@H](O)C[C@@]21C	.	.	.	.	-1.5	.
Cc1ccc(CN2CCN(/N=C/c3ccc(C)s3)CC2)c(C)c1	-6.0%	-4.1	16.4µM*	1.6%	3.5	i
Cn1c(Cl)c(C(=O)Nc2ccccc2)c2ccccc21	?	0.0	i	4.5%	7.3	i
O=C(Nc1ccc2oc(-c3ccccc3)nc2c1)c1ccc2c(c1)OCCO2	9.2µM*	0.8	8.2µM*	?	-6.6	?
Cn1c(SCC(=O)N2CCN(c3cccc(Cl)c3)CC2)nnc1-c1ccncc1	?	0.0	16.4µM*	-16.2%	3.3	13µM*
C=CCN1C(=O)[C@@H](CC(=O)NCc2cccs2)[C@]2(C(=O)OCC)CCCCC/C=C/12	.	.	.	.	-1.0	.
CNc1nc(N)c([N+](=O)[O-])c(Nc2cccc(Br)c2)n1	.	.	.	.	-1.9	.
CCN(CC)C(=O)/C(=C\c1cccc([N+](=O)[O-])c1)NC(=O)c1ccco1	9.4%	-22.1	13µM*	-1.5%	2.8	i
COc1ccc(CNC(=O)c2cc3c(=O)n(Cc4ccc(OC)cc4)ccc3nc2C)cc1	?	.	i	-6.7%	-1.6	2.59µM*
O=C(CSc1nnc(-c2cccnc2)n1Cc1ccco1)Nc1ccc(Cl)c(Cl)c1	.	.	.	.	0.4	.
Cc1ccc2nc(CO)[nH]c2c1	.	.	i	.	.	?
O=C(OCC(=O)N1CCC(c2ccccc2)=N1)c1ccc([N+](=O)[O-])s1	23.1µM*	15.5	i	?	-4.7	?
COc1cccc(C(=O)COc2cccc(NC(=O)c3cccc([N+](=O)[O-])c3)c2)c1	18.4µM*	4.2	?	-18.3%	0.6	?
SMILES	Nrf2 inh	Giardia killer	KB-V1 cytotox	A549 viability	PI4K2A block	KB-3-1 cytotox
CCOc1ccc(-c2nc(CSCC(=O)N3CCN(c4ccc(F)cc4)CC3)c(C)o2)cc1	.	.	i	-2.4%	-2.4	i
Cc1ccc(NC(=O)CCl)c(C)c1	0.2%	1.1	?	-19.0%	-2.7	16.4µM*
CC(C)c1cc(C(C)C)c(S(=O)(=O)N2c3ccccc3[C@@]3(Br)C[C@H]4C(=O)N[C@@H](Cc5ccccc5)C(=O)N4[C@@H]23)c(C(C)C)c1	?	?	?	7.6%	-3.5	16.4µM*
O=C(Nc1cccc(O)c1)c1noc2c1CCc1ccccc1-2	?	?	23.1µM*!	?	?	i
COc1ccc(/C=C/C(=O)c2ccc(NC(=O)c3cccs3)cc2)cc1OC	-17.1%	6.3	20.6µM*	-19.3%	-4.0	i
CCN(CC)S(=O)(=O)c1ccc(C(=O)Nc2nnc(COC)o2)cc1	3.2%	-2.6	i	4.0%	0.2	i
CC1C(=O)OC(c2ccc(Cl)cc2)C(C)(C)C1=O (configuration not stated)	-5.6%	5.9	i	-0.8%	4.8	i
CN(C)c1ccc(/C=C2\C=Cc3ccccc32)cc1F	.	.	i	.	.	i
Cc1ccc(NC(=O)c2nc[nH]c2C(=O)N[C@@H](C)c2ccccc2)cc1	?	19.4	?	-4.6%	-1.7	?
CC1CN(c2ccnc3cc(Cl)ccc23)CCN1C(=O)c1ccc(Cl)cc1 (configuration not stated)	.	.	.	.	2.3	.
CN(Cc1ccccc1)S(=O)(=O)c1cccc(C(=O)OCC2CCCCC2)c1	.	.	.	.	2.8	.
O=CN1CCN(C(=O)C2CCN(c3ncnc4c3sc3cccc(F)c34)CC2)CC1	.	.	.	.	-1.5	.
CCc1ccc(/C=C/c2c[nH]c3ccccc23)[n+](CC)c1	6.51µM*	16.6	?	?	0.7	?
Cc1ccc(NC(=O)c2ccc(OC(=S)N3CCOCC3)cc2)cc1	-11.0%	15.2	6.51µM*	-14.1%	-1.1	i
O=c1[nH]c2cc([N+](=O)[O-])c(NCCO)c([N+](=O)[O-])c2[nH]1	-13.3%	-7.2	i	13µM*	-11.4	i
O=C(OCCCN1CCC2(CCCCC2)C1=O)c1ccccc1	.	.	.	.	13.5	.
Cc1ccc(NC(=O)C2CCN(c3ncnc4c3nc3n4CCCCC3)CC2)cc1Cl	13µM*	14.9	i	?	-4.7	?
COc1ccc(OC)c(NC(=O)c2nc(S(=O)(=O)Cc3ccccc3)ncc2Cl)c1	?	-7.0	?	?	4.7	4.11µM*
CCCCn1c(N)c(S(=O)(=O)c2ccc(C)cc2)c2nc3ccccc3nc21	-14.6%	-10.0	?	-19.8%	-3.0	?
CCC(C)C(=O)Nc1ccc(S(=O)(=O)N2CCCC2)cc1 (configuration not stated)	-6.3%	9.7	i	0.4%	-13.1	i

High-throughput results: PubChem BioAssay, National Center for Advancing Translational Sciences (NCATS)
